Data on 40 compounds can be found in PubChem BioAssay (Tox21).

Inconclusive results are not listed. A number with no mark means an inactive call. Active and inactive are the calls of the source. Calls follow the shape of the dose curve; as a rule, active = well fitted activation curve with a large enough effect in the repeat runs; inconclusive = weak or mixed curves; inactive = flat fitted curve, though single readings scatter.
% is scaled to controls: 0 for no effect and ±100 for the full control effect; potency is read from the fitted curve at half-maximal effect.

The nature of this test: A CellTox Green Cytotoxicity Assay to monitor cytotoxicity in HEK293 cells - 16 hour (AID 1224888). Also: nearly all actives have a fitted effect of over 35% in size. To be noted: CellTox Green fluorescence; series mostly up to 76.8 µM; activity change: at the top concentration. The text has this: National Center for Advancing Translational Sciences [NCATS]
NIH Chemical Genomics Center [NCGC]
U.S. Environmental Protection Agency [EPA]
National Institutes of Environmental Health Sciences [NIEHS]
National Toxicology Program [NTP]
Cell-based models are critical for drug discovery. Determining the natural cytotoxic effects resulting from test compounds is an essential research activity. A CellTox Green Cytotoxicity Assay to monitor cytotoxicity in real time of continues cell culture during 40 hours of the compound treatment was used to screen Tox21 10K library compounds in Hek293 cells. CellTox Green Cytotoxicity Assay is a nonlytic, homogeneous, biofluorescent method to measure cytotoxicity in cell culture after experimental manipulation. The assay system uses a proprietary asymmetric cyanine dye that is excluded from viable cells but preferentially stains the dead cell's DNA. […] Viable cells produce no appreciable increases in fluorescence. Therefore, the fluorescence signal produced by the binding interaction with dead cell DNA is proportional to cytotoxicity.
The mixture of Hek293 cell suspension and reagents were dispensed at 600cells/6 ul/well in 1536-well tissue culture treated black solid bottom plates using a Multidrop dispenser. After the assay plates were incubated at a 37 C/5% CO2 incubator for 5 hours, 23 nL of compounds dissolved in DMSO, positive and negative controls was transferred to the assay plate by a pintool work station. The plates were incubated at 37 C for 40 hours. The fluorescence intensity were measured at 0h, 8h, 16h, 24h, 32h and 40h time points using ViewLux plate reader during compound treatment.
With `CNN`, the “activity change” value is -6.93%. As to `C=CCOC(=O)c1ccccc1N`, the “activity change” value is 29.4%. On to `O=C(N[C@@H]1N=C(c2ccccc2F)c2cccc3c2N(CC3)C1=O)c1cc2ccccc2[nH]1`, for which the Potency is 5.35 µM (active). Regarding `CN(C)c1ccc(N)cc1`, the “activity change” value is 16.5%. `CC(=O)[O][Sn]([c]1ccccc1)([c]1ccccc1)[c]1ccccc1`: the Potency is 0.347 µM (active). For `O=S(=O)(NS(=O)(=O)C(F)(F)F)C(F)(F)F`, the “activity change” value is 2.32%. For `CCCCCCC[CH2][Sn]([Cl])([Cl])[CH2]CCCCCCC`, the “activity change” value was -11.8%. On the same count and under the same terms, in the case of `O=c1[nH]c(Cl)c(Cl)cc1Cl` it was 12%; in that of `C1=CCC=C1`, -6.93%. The same measure, in the same setting: in the case of `C=CCBr` it was -10.4%. Still for that read-out and setting: in the case of `O=C1C(Cl)=C(Cl)C(=O)C(Cl)=C1Cl` it was 7.77%; in that of `CSSC`, -14.6%; in that of `COc1cnc(OC)n2nc(NS(=O)(=O)c3c(OCC(F)F)cccc3C(F)(F)F)nc12`, -5.26%.

With `Fc1ccc(C(OCCN2CCN(CCCc3ccccc3)CC2)c2ccc(F)cc2)cc1`, the Potency is 21.3 µM (active). For `CCNS(=O)(=O)C(F)(F)C(F)(F)C(F)(F)C(F)(F)C(F)(F)C(F)(F)C(F)(F)C(F)(F)F`, the “activity change” value was -1.86%. Consider `CN(C)CCc1c[nH]c2ccccc12`, for which the “activity change” value was -16.8%. For `Oc1ccc([C@H]2CNCc3c2ccc(O)c3O)cc1O`, the Potency is 26.8 µM (active). With `CCOP(=O)(Sc1ccccc1)Sc1ccccc1`, the “activity change” value was -4.27%. Same read-out and setting: in the case of `Nc1cc(Cl)ccc1Cl` it was 1.51%; in that of `CNC(=O)CSP(=O)(OC)OC`, -11.3%. Same read-out and setting: under `N#CCCl` stands -7.76%. The same measure, in the same setting: in the case of `CSC1=N[C@@](C)(c2ccccc2)C(=O)N1Nc1ccccc1` it was -2.61%. Consider `O=S1(=O)OCC2C(CO1)C1(Cl)C(Cl)=C(Cl)C2(Cl)C1(Cl)Cl` (stereo not given), for which the “activity change” value is 19.2%. Same read-out and setting: in the case of `O=c1[nH]c2cc(Cl)ccc2n1C1CCNCC1` it was 0.387% [at 35.3 µM, stronger effect = higher value]. `C[C@]12CC[C@H]3[C@@H](CCC4=CC(=O)CC[C@@H]43)[C@@H]1CC[C@@H]2OC(=O)CCc1ccco1`: the “activity change” value was 3.14% [at 35.3 µM, stronger effect = higher value].

As to `CC1CCCC1`, the “activity change” value was -0.696%. Same read-out and setting: under `[O]=[Cr][O][Cr]=[O]` stands 6.04%; under `Cc1cc(C2CC2)nc(Nc2ccccc2)n1`, 9.92%; under `CC(C)=CCN1CC[C@@]2(C)c3cc(O)ccc3C[C@@H]1[C@@H]2C`, -12.1%.

As to `N#Cc1ccc(N(CC(N)=O)CC(F)(F)F)cc1C(F)(F)F`, the “activity change” value was -6.89%.

In the case of `COc1nc(C)nc(NC(=O)NS(=O)(=O)c2ccccc2Cl)n1`, the “activity change” value is -1.56%. `CC[C@H](C)[C@H]1O[C@]2(C=C[C@@H]1C)C[C@@H]1C[C@@H](C/C=C(\C)[C@@H](O[C@H]3C[C@H](OC)[C@@H](O[C@H]4C[C@H](OC)[C@@H](NC)[C@H](C)O4)[C@H](C)O3)[C@@H](C)/C=C/C=C3\CO[C@@H]4[C@H](O)C(C)=C[C@@H](C(=O)O1)[C@]34O)O2`: the Potency was 15.5 µM (active). For the compound `C#CC1(O)CCCCC1`, the “activity change” value was 13%. In the case of `COP(=S)(OC)Oc1ccc([N+](=O)[O-])c(C)c1`, the “activity change” value is 3.11%. On the same count and under the same terms, in the case of `Nc1ccc(Cl)cc1C(=O)c1ccccc1F` it was -10.2% [at 35.3 µM, stronger effect = higher value]; in that of `BrCC(Br)(Br)Br`, -0.22%. On the same count and under the same terms, under `COP(=O)(OC)O/C(=C\Cl)c1cc(Cl)c(Cl)cc1Cl` stands 3.17%. Regarding `COC(=O)c1ccccc1S(=O)(=O)NC(=O)Nc1nc(C)nc(OC)n1`, the “activity change” value is 10.4%.

Take `CCCCn1cc[n+](C)c1.[Cl][Fe-]([Cl])([Cl])[Cl]`: the “activity change” value is 0.847%.

Turning to `CCC[CH2][Sn]([CH2]CCC)([CH2]CCC)[CH2]CCC`, the Potency is 24.5 µM (active).
